Data: PubChem BioAssay (EPA / NIEHS)
Where “and” joins values, the source holds several entries; their conditions need not be identical. Identical values can stand only once. Results filed as inconclusive are left out. More than one record can exist for a structure, and the calls need not agree. Calls of active or inactive are those of the source. The calls were made as follows, unless noted: active = hit-call score of the fitted dose curve at least 0.9, where 1 is the maximum; inactive = score below 0.9.

What was measured:
[1] = read-out: Interleukin-8 (IL8), CXCL8 (gene 3576); test: BSK_3C_IL8: BioMAP Diversity Plus: 3C Assay for Interleukin-8 (IL8) Biomarker Activity (AID 2283020); conditions: primary human endothelial cells (HUVEC); actives raise or lower the signal
How it was run: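 Primary human umbilical vein endothelial cells (3C system) were exposed to test chemical for 24 h, then IL-8 was quantified by ELISA. Responses were fitted bidirectionally against DMSO vehicle as baseline.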

[2] = read-out: Thrombomodulin, THBD (gene 7056); test: BSK_3C_Thrombomodulin: BioMAP Diversity Plus: 3C Assay for Thrombomodulin Biomarker Activity (AID 2283029); conditions: primary human endothelial cells (HUVEC); actives raise or lower the signal
How it was run: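 Primary human umbilical vein endothelial cells (3C system) were exposed to chemical for 24 h, then thrombomodulin levels were measured by ELISA. Activity was fitted bidirectionally against the DMSO negative control as baseline.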

[3] = read-out: Vascular cell adhesion molecule 1 (VCAM1), VCAM1 (gene 7412); test: BSK_CASM3C_VCAM1: BioMAP Diversity Plus: CASM3C Assay for Vascular cell adhesion molecule 1 (VCAM1) Biomarker Activity (AID 2283055); conditions: primary human coronary artery smooth muscle cells; actives raise or lower the signal;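 also: VCAM-1 protein level quantified by ELISA on the cells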
[4] = read-out: CD40, CD40 (gene 958); test: BSK_SAg_CD40: BioMAP Diversity Plus: SAg Assay for CD40 Biomarker Activity (AID 2283088); conditions: primary human HUVEC with PBMC; actives raise or lower the signal
How it was run: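 Human umbilical vein endothelial cells co-cultured with PBMC; CD40 levels measured by ELISA with fluorescence read-out 24 h after chemical dosing. Gain or loss of signal fitted bidirectionally against DMSO baseline.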

[5] = CCTE_Harrill_HTTr_Viability_MCF7: CCTE's 6-hour Cell Viability Assessment for the High-Throughput Transcriptomics (HTTr) Platform, in MCF-7 cells cultured in DMEM + 10% fetal bovine serum, Harrill Lab (AID 2284010)
How it was run: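 Membrane integrity was scored by high-content imaging of propidium iodide dye exclusion after a 6 h exposure across an eight-point dilution series. Data were fitted bidirectionally relative to DMSO as negative control and baseline.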

[6] = ATG_VDRE_CIS: Attagene CIS-FACTORIAL HepG2 Assay for human Vitamin D Receptor Element (VDRE) (AID 2282968); conditions: HepG2 VDRE cis-reporter transcription, actives raise or lower the signal
How it was run: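 Cell-based multiplexed reporter format in human liver HepG2 cells, 24 h post-dose. Fluorescence from capillary electrophoresis of reporter cDNA gives the signal, with DMSO as negative control and baseline.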

[7] = target: Glucocorticoid receptor (Homo sapiens) (UniProt P04150); test: ATG_GR_TRANS: Attagene TRANS-FACTORIAL HepG2 Assay for human Glucocorticoid Receptor (GR) (AID 2282978; active = hit-call score of the fitted dose curve at least 0.9, where 1 is the maximum;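 also: activators score as hits since higher reporter transcript over DMSO is fitted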); conditions: HepG2 Attagene TRANS GR reporter, mRNA transcription
How it was run: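 HepG2 cells transiently transfected with multiplexed reporter units in which chimeric NR-GAL4 proteins drive GAL4-UAS reporters; 24 h compound exposure. Reporter mRNA measured by RT-PCR, 6-FAM labelling, HpaI digestion and capillary electrophoresis; gain-of-signal fitted versus DMSO.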

[8] = target: Nuclear receptor subfamily 4 group A member 2 (Homo sapiens) (UniProt P43354); test: ATG_NURR1_TRANS: Attagene TRANS-FACTORIAL HepG2 Assay for human Nuclear Receptor Related Protein 1 (NURR1) (AID 2282985; active = hit-call score of the fitted dose curve at least 0.9, where 1 is the maximum); conditions: HepG2 Attagene TRANS reporter, mRNA readout
How it was run: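 HepG2 / transient MRTU transfection / 24 h compound exposure / RT-PCR + CE fluorescence of reporter mRNA / gain-of-signal vs DMSO.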

[9] = target: Nuclear receptor subfamily 1 group I member 2 (Homo sapiens) (UniProt O75469); test: ATG_PXR_TRANS: Attagene TRANS-FACTORIAL HepG2 Assay for human Pregnane X Receptor (PXR) (AID 2283008; active = hit-call score of the fitted dose curve at least 0.9, where 1 is the maximum)
How it was run: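 Fluorescence intensity of FAM-labelled, HpaI-digested reporter amplicons, separated by capillary electrophoresis, quantifies induction. HepG2 cells with PXR-Gal4 trans-reporter system were exposed 24 h; DMSO defines baseline.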

[10] = target: Retinoic acid receptor RXR-alpha (Homo sapiens) (UniProt P19793); test: ATG_RXRa_TRANS: Attagene TRANS-FACTORIAL HepG2 Assay for human Retinoid X Receptor alpha (RXRa) (AID 2283012; active = hit-call score of the fitted dose curve at least 0.9, where 1 is the maximum)
How it was run: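 HepG2 cells transiently transfected with multiplexed GAL4-UAS reporter units and chimeric NR-GAL4 fusions, dosed 24 h. Reporter mRNA measured by RT-PCR, FAM labelling, HpaI digestion and capillary electrophoresis; gain-of-signal fitted relative to DMSO baseline.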

[11] = ACEA_ER_AUC_viability: ACEA Biosciences xCELLigence Real-Time Cell Analysis on Estrogen Receptor Agonism for Viability (AID 2283782; active = hit-call score of the fitted dose curve at least 0.9, where 1 is the maximum;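 also: continuous compound exposure with impedance area under curve over 80 h; hit means loss of impedance signal meaning reduced cell growth or viability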)
How it was run: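 T47D cells preconditioned in phenol red-free RPMI with charcoal-stripped FBS, then dosed with 8-point 1:4 series from 100 uM (up to 0.5% DMSO). Impedance monitored up to ~80 h; area-under-curve loss versus DMSO taken as viability.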

[12] = ATG_PPRE_CIS: Attagene CIS-FACTORIAL HepG2 Assay for human Peroxisome Proliferator-activated Response Element (PPRE) (AID 2282958); conditions: HepG2 PPRE cis-element reporter, Attagene transcription factor profiling; actives raise or lower the signal
How it was run: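 HepG2 cells transiently transfected with multiplexed cis-element reporter units measure endogenous transcription factor activity. After 24 h compound exposure, reporter mRNA is quantified by RT-PCR, 6-FAM labeling, HpaI digestion and capillary electrophoresis; bidirectional fits are made against DMSO baseline.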

[13] = target: Oxysterols receptor LXR-beta (Homo sapiens) (UniProt P55055); test: ATG_LXRb_TRANS: Attagene TRANS-FACTORIAL HepG2 Assay for human Liver X Receptor beta (LXRb) (AID 2282981; active = hit-call score of the fitted dose curve at least 0.9, where 1 is the maximum); conditions: HepG2 Attagene TRANS GAL4-LXRb reporter, mRNA
How it was run: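 Gain-of-signal mRNA reporter endpoint, DMSO as negative control. Transiently transfected HepG2 cells carrying the NR-Gal4 chimera and GAL4-UAS reporter units were treated 24 h; transcripts quantified by RT-PCR and capillary electrophoresis fluorescence.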

[14] = target: human Peroxisome Proliferator-activated Receptor delta (PPARd), PPARD (gene 5467) (UniProt Q03181); test: ATG_PPARd_TRANS: Attagene TRANS-FACTORIAL HepG2 Assay for human Peroxisome Proliferator-activated Receptor delta (PPARd) (AID 2283002; active = hit-call score of the fitted dose curve at least 0.9, where 1 is the maximum)
How it was run: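 Read-out: reporter mRNA induction, quantified by fluorescent RT-PCR products resolved by capillary electrophoresis. Human HepG2 liver cells carried transiently transfected Gal4-UAS reporter constructs with chimeric NR-Gal4 fusions. Cells were dosed for 24 h; DMSO served as baseline.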

[15] = target: Peroxisome proliferator-activated receptor gamma (Homo sapiens) (UniProt P37231); test: ATG_PPARg_TRANS: Attagene TRANS-FACTORIAL HepG2 Assay for human Peroxisome Proliferator-activated Receptor-gamma (PPARg) (AID 2283007; active = hit-call score of the fitted dose curve at least 0.9, where 1 is the maximum)
How it was run: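 HepG2 cells transiently transfected with multiplexed GAL4-UAS reporter units and exogenous chimeric NR-Gal4 proteins; reporter mRNA quantified after 24 h compound exposure by RT-PCR, fluorescent labelling, HpaI digestion and capillary electrophoresis; gain-of-signal fitted versus DMSO baseline.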

[16] = target: Bile acid receptor (Homo sapiens) (UniProt Q96RI1); test: ATG_IR1_CIS: Attagene CIS-FACTORIAL HepG2 Assay for human Nuclear Receptor Subfamily 1 Group H Member 4 (NR1H4), IR1 submotif (AID 2282946); conditions: IR1 reporter transcription, actives raise or lower the signal
How it was run: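 HepG2 cells transiently transfected with multiple cis-promoter-driven reporter units to measure endogenous transcription factor activity; 24 h exposure. Reporter mRNA read by RT-PCR, FAM labelling, HpaI digestion and capillary electrophoresis. Bidirectional fit versus DMSO.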

[17] = ATG_XTT_Cytotoxicity: Cytotoxicity Assessment in the Attagene TRANS-FACTORIAL HepG2 Assay (AID 2283584; active = hit-call score of the fitted dose curve at least 0.9, where 1 is the maximum)
How it was run: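 HepG2 human liver cells, transiently transfected with multiple GAL4-UAS reporter units, were dosed and read at 24 h by XTT as cell number. Loss of signal was fitted relative to DMSO negative control baseline.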

[18] = target: Oxysterols receptor LXR-alpha (Homo sapiens) (UniProt Q13133); test: ATG_LXRa_TRANS: Attagene TRANS-FACTORIAL HepG2 Assay for human Liver X Receptor alpha (LXRa) (AID 2282980; active = hit-call score of the fitted dose curve at least 0.9, where 1 is the maximum); conditions: HepG2 Attagene TRANS reporter, LXRa transactivation
How it was run: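 HepG2 cells were transiently transfected with multiplexed reporter units driven by chimeric LXRa–GAL4 fusion proteins, then dosed for 24 h. Reporter mRNA was quantified by RT-PCR, fluorescent labelling and capillary electrophoresis; gain of signal fitted against DMSO baseline.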

Measured: AC50

Glucocorticoid receptor (Homo sapiens), sequence (P04150 whole entry, looked up, the tested form may be a part): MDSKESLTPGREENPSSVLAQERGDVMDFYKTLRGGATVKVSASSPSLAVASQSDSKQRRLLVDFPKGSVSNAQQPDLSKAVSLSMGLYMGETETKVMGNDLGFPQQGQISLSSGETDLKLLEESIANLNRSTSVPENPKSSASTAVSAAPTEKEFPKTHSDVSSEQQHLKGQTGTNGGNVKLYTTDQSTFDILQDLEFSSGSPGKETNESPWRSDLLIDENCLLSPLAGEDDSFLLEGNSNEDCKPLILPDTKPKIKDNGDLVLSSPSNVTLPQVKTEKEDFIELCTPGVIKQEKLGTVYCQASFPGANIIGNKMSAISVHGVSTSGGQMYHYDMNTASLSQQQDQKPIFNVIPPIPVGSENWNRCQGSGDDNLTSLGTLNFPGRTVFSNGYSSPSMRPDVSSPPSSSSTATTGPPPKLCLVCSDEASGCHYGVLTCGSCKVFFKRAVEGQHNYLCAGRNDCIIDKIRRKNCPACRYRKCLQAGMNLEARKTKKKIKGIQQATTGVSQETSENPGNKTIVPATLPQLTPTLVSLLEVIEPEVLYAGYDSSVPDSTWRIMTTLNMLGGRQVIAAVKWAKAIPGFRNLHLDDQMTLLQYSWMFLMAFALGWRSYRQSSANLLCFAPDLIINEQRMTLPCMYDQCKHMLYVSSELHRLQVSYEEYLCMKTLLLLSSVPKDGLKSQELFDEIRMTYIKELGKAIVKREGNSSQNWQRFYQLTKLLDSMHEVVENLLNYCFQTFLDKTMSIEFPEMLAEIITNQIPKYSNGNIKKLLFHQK
Retinoic acid receptor RXR-alpha (Homo sapiens), sequence (P19793 whole entry, looked up, the tested form may be a part): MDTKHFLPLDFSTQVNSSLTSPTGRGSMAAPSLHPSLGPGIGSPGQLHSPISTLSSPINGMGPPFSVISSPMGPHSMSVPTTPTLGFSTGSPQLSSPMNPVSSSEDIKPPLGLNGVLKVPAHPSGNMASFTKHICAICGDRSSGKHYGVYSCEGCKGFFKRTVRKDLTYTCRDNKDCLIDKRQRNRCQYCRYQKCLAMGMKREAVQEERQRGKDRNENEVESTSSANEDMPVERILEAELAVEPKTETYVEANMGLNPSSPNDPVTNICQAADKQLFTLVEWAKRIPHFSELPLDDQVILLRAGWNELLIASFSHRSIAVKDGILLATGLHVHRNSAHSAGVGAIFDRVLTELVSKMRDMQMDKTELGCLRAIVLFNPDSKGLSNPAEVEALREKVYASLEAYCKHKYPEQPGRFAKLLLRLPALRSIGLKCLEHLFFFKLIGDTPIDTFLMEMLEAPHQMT
Nuclear receptor subfamily 4 group A member 2 (Homo sapiens), sequence (P43354 whole entry, looked up): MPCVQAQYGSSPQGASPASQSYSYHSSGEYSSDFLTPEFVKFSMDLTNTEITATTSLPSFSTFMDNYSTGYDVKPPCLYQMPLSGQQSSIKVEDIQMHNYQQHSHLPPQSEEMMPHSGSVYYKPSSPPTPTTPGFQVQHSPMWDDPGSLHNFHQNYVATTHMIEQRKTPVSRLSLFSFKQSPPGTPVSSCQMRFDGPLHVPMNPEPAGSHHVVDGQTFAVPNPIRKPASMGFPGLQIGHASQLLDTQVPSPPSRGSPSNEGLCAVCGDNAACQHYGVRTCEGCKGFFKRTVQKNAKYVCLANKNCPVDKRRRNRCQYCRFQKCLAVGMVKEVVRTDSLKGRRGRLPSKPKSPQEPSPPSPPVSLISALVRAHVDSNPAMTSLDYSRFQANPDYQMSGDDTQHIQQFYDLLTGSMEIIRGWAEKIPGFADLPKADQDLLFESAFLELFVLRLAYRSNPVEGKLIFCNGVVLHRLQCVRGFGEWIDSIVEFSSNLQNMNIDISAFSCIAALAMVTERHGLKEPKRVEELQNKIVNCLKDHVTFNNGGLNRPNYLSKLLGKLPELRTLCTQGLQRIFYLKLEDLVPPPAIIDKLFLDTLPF
Oxysterols receptor LXR-beta (Homo sapiens), sequence (P55055 whole entry, looked up, the tested form may be a part): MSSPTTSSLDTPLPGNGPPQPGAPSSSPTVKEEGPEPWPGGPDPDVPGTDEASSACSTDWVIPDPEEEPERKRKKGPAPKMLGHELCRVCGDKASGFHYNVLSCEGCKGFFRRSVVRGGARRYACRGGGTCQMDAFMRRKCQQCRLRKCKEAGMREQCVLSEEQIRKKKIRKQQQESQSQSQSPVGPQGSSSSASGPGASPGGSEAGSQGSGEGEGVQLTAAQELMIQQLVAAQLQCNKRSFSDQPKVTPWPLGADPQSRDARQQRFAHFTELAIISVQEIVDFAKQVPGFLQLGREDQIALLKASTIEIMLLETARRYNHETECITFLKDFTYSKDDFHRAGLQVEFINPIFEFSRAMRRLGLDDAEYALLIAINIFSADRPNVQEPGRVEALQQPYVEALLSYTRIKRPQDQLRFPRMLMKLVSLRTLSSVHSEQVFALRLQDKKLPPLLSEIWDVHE
Oxysterols receptor LXR-alpha (Homo sapiens), sequence (Q13133 whole entry, looked up, the tested form may be a part): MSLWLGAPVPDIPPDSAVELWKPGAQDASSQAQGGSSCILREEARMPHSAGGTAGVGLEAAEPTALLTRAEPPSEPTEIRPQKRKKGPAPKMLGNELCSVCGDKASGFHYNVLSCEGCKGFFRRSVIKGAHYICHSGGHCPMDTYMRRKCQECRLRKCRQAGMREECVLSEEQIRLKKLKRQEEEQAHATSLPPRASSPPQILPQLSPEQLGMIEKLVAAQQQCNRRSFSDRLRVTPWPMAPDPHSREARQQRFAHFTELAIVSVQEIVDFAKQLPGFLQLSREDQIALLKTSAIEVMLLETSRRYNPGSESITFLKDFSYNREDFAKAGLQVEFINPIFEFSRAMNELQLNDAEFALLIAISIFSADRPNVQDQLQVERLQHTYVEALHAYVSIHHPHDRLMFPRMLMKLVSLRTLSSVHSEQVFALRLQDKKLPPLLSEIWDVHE
human Peroxisome Proliferator-activated Receptor delta (PPARd), PPARD (gene 5467), sequence (Q03181 whole entry, looked up, the tested form may be a part): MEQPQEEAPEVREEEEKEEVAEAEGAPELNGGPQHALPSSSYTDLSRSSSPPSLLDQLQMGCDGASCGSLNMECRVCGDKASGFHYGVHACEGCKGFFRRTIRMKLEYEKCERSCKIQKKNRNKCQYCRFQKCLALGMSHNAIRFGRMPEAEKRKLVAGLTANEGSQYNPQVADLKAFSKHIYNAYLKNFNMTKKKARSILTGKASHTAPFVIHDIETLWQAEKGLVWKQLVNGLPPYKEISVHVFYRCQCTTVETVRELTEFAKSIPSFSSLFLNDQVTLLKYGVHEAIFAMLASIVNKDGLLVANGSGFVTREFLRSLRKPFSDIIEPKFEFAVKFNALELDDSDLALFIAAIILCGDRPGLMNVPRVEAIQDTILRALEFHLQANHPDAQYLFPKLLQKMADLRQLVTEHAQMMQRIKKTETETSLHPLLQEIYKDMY
Nuclear receptor subfamily 1 group I member 2 (Homo sapiens), sequence (O75469 whole entry, looked up, the tested form may be a part): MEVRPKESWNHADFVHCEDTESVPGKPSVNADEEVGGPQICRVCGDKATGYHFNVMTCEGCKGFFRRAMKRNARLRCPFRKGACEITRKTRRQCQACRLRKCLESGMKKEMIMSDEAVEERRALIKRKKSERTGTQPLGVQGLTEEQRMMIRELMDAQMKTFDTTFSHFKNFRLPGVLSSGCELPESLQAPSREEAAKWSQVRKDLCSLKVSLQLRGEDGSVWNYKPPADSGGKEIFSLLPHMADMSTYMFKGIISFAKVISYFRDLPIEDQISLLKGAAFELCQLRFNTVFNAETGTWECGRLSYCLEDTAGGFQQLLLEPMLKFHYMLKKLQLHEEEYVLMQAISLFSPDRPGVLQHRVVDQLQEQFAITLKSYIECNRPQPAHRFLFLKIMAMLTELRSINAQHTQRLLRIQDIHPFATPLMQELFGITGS
Peroxisome proliferator-activated receptor gamma (Homo sapiens), sequence (P37231 whole entry, looked up, the tested form may be a part): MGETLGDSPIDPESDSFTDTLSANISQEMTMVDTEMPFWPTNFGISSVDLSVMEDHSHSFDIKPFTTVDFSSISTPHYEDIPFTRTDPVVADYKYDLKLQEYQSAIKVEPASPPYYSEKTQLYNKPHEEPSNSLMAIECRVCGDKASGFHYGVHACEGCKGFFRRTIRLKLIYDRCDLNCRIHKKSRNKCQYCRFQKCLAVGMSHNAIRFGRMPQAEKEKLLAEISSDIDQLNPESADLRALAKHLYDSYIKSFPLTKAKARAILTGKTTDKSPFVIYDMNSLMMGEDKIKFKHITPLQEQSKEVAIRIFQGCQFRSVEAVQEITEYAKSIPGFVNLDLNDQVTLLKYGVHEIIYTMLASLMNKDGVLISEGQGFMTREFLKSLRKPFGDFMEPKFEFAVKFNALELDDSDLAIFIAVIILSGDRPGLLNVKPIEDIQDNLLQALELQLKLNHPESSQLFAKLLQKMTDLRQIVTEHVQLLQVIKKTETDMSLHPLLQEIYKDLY
Bile acid receptor (Homo sapiens), sequence (Q96RI1 whole entry, looked up): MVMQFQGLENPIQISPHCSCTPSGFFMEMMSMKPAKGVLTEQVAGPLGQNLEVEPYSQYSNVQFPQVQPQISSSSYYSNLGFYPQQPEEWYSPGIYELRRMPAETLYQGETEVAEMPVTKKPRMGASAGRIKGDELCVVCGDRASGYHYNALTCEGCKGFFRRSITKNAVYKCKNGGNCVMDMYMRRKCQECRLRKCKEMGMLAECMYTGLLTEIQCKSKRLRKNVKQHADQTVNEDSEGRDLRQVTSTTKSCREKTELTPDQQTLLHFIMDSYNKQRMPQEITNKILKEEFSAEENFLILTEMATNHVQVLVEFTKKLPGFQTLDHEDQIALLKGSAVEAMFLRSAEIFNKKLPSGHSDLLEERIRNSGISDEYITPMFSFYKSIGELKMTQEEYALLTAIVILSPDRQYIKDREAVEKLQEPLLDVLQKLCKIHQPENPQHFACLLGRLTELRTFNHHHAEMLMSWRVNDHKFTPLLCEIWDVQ

CCCCC(CC)COC(=O)C=Cc1ccc(OC)cc1 (stereo not given)
active: [1] 30.8 µM and 28.7 µM | [2] 9.77 µM and 8.63 µM | [3] 14.9 µM | [4] 32.1 µM and 31.9 µM
inactive: [3] | [5]

Cc1c(C(N)=O)cc([N+](=O)[O-])cc1[N+](=O)[O-]
active: [4] 32.4 µM
inactive: [1] | [2] | [3] | [4]

C1CN(CCOCCN2CCOCC2)CCO1
active: [1] 9.48 µM
inactive: [1] | [2] | [3] | [4]

CCCCC(CC)COC(=O)CS (stereo not given)
inactive: [7] | [8] | [9] | [10] | [11]
active: [6] 26.4 µM

Nc1nnc(-c2ccc([N+](=O)[O-])o2)o1
inactive: [12] | [6] | [13] | [8] | [14] | [15]

O=C1NC(=O)C2CC=CCC12 (stereo not given)
inactive: [16] | [13] | [14] | [9] | [10] | [17] | [11]

CCCCCCCCCCCCCCCCCC[N+](C)(C)C
inactive: [18] | [13] | [8] | [14] | [10]
active: [16] 45.2 µM | [12] 6.2 µM | [6] 6.1 µM | [7] 11.8 µM | [15] 32.7 µM | [9] 25 µM | [1] 5 µM | [2] 2.9 µM | [3] 3.73 µM | [4] 5 µM

COc1ccc2ccccc2c1
inactive: [12] | [7] | [18] | [5]

CC(C)C1OCCN1CCOC(=O)NCCCCCCNC(=O)OCCN1CCOC1C(C)C (stereo not given)
inactive: [1] | [2] | [3] | [4]

CCCCCCCCCCCCCC
inactive: [18] | [8] | [9] | [17] | [11] | [5]

CCOc1nc2cccc(C(=O)OC(C)OC(=O)OC3CCCCC3)c2n1Cc1ccc(-c2ccccc2-c2nn[nH]n2)cc1 (stereo not given)
inactive: [5]
